PINK1 modulator: A Quantitative High throughput Screen to Identify Chemical Modulators of PINK1 Expression; PINK1 immunofluorescence, high-content cytometry, 24 h; Potency, µM (highest dose often 76.6 µM), most hits filed as activators; hit rate 0.2% among 410,000; AID 624263, 2012; active = well fitted activation curve with a large enough effect; inconclusive = small, poorly fitted or top-dose-only effect; cell line not stated here; also: nearly all actives have a fitted effect of over 65% in size
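Compound titrations (5 concentrations, 24 h) on a stable cell line; DMSO and CCCP controls. Endpoint: fixed-cell PINK1 immunofluorescence with mitochondrial, cell and nuclear markers, scanned by microplate cytometer.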
KB-V1 MDR tox: qHTS assay for MDR1-selective chemotherapeutics: Primary screen using the drug-selected MDR subline cells KB-V1; hit rate 3.4% among 400,000; Potency, µM (series often up to 46.1 µM), hits mostly cytotoxic; KB-V1 MDR cells viability, CellTiter-Glo, 72 h; also: nearly all actives have a fitted effect of over 60% in size
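Cells of the MDR subline KB-V1 are plated, dosed with compound at multiple concentrations, and incubated 72 h at 37 degrees C; CellTiter-Glo is then added and luminescence read after 10 min.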
MCF10A rerep: A quantitative high throughput screen for small molecules that induce DNA re-replication in MCF 10a normal breast cells | Potency, µM (titrated, usually from 46.1 µM), most hits filed as activators | AID 624296, 2012 | hit rate 2.9% among 350,000 | MCF 10A DNA re-replication, Hoechst nuclear intensity, 48 h; also: nearly all actives have a fitted effect of over 50% in size
TSG101-PTAP inh: qHTS Assay for Iinhibitors of HIV-1 Budding by Blocking the Interaction of PTAP/TSG101; Tumor susceptibility gene 101 protein (Homo sapiens), Q99816; Fluorescence polarization, FITC-PTAP peptide / Tsg101 binding; Potency, µM (series often up to 115 µM), actives largely listed as inhibitors; 340,000 tested, under 10 active; active = well fitted inhibition curve with a large enough effect in the main read-out, with a control signal flat, not every such curve was filed as active; inconclusive = small, poorly fitted or top-dose-only effect, or effect the other way, or a change in a side signal; inactive = no such curve, though single readings can be large or run the other way
Target sequence (Q99816 whole entry, looked up): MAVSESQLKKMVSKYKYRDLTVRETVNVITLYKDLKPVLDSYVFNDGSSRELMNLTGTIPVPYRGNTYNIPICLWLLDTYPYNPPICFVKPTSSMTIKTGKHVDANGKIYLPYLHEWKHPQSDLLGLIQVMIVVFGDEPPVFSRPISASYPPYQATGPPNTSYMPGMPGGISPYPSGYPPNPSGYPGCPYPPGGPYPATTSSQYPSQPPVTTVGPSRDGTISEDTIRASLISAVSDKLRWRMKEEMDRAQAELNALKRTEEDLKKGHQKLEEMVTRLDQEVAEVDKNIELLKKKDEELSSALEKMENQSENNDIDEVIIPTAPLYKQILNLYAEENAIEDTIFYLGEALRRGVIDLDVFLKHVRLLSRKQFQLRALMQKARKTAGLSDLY
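Fluorescence anisotropy tracks displacement of a FITC-tagged PTAP peptide (50 nM) from the Tsg101 binding domain (10 uM), following a 20 min room-temperature incubation at pH 7.5.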
SW480 rerep: A quantitative high throughput screen for small molecules that induce DNA re-replication in SW480 colon adenocarcinoma cells | hit rate 1.8% among 340,000 | SW480 DNA re-replication, Hoechst DNA content imaging, 48 h | Potency, µM (doses to about 46.1 µM), actives largely listed as activators; also: nearly all actives have a fitted effect of over 55% in size
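Treated cells incubate 48 hr (37 C, 5% CO2), are stained 40 min with Hoechst, and nuclear fluorescence is enumerated; a rise in nuclei with high DNA signal marks re-replication.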
KB-3-1 cytotox: qHTS assay for MDR1-selective chemotherapeutics: Primary screen using the parental adenocarcinoma cell KB-3-1; hit rate 1.4% among 400,000; KB-3-1 viability, CellTiter-Glo ATP luminescence, 72 h; Potency, µM (titrated, usually from 46.1 µM), usual class: cytotoxic; AID 1347075, 2019; also: nearly all actives have a fitted effect of over 60% in size
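Here the drug-naive KB-3-1 line serves as comparator for MDR sub-line selectivity; cells received compound titrations, 72 h at 37 °C, then CellTiter-Glo readout.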
A number is an active result; – = inactive; ? = inconclusive; · = not tested or not shown; ! = not active in a repeat; [ ] = dose if it differs, or a comment. A selection: hits, their analogues and other compounds. The true share with any hit is near 6.8%. Unless noted, calls follow the shape of the dose curve; as a rule, active = well fitted curve in the direction sought with a large enough effect; inconclusive = small, poorly fitted or top-dose-only effect, or another doubt; inactive = no such curve, though single readings can be large; an effect the other way counts as inactive or inconclusive.

SMILES	PINK1 modulator	KB-V1 MDR tox	MCF10A rerep	TSG101-PTAP inh	SW480 rerep	KB-3-1 cytotox
COc1cccc(CNC(=O)CN2C(=O)CCCc3ccccc32)c1OC	–	–	·	·	·	–
Cc1ccc2nc(Nc3nc(CSc4nnnn4-c4ccccc4)cc(=O)[nH]3)nc(C)c2c1	·	–	–	–	–	?
CCC(=O)Nc1sc2c(c1C(N)=O)CCC2	–	–	–	–	–	–
Cc1cc(C)n(C(C)CC(=O)Nc2ccc(C)c(F)c2)n1 (stereo unspecified)	–	–	·	·	·	–
COc1ccccc1N1CCN(C(=O)CCn2cnc3onc(-c4ccc(F)cc4)c3c2=O)CC1	–	–	·	·	·	–
Cc1[nH]c2ccc(C(=O)OC(C)C(=O)NCc3ccccc3)cc2c1C (stereo unspecified)	–	16µM	15µM	–	?	16µM
O=c1c2sc(-c3ccccc3)cc2nc2n1CCCCC2	–	11.6µM	?	–	–	–
CCOC(=O)c1c(C)[nH]c(C)c1S(=O)(=O)N(C)CC(=O)Nc1cccc(Cl)c1C	–	–	·	·	·	–
COc1cc(=O)n2c(c1C(=O)N(C)Cc1nccs1)CCN(Cc1ccc(F)c(F)c1)CC2	–	·	·	·	·	·
CN(C)c1ccc(/C=C2\C(=O)/C(=C\c3ccc(N(C)C)cc3)c3ccccc32)cc1	·	–	·	·	·	–
CCOc1ccc(N(C)C(CNS(=O)(=O)c2ccccc2)c2ccccc2)cc1 (stereo unspecified)	–	?	·	·	·	?
Cn1c(CSc2nnc(SCc3ccccc3)s2)nc2ccccc21	–	16µM	–	–	–	–
CCCC1=NN2C(=N)/C(=C\c3cc(C)n(Cc4ccccc4)c3C)C(=O)N=C2S1	–	–	23.1µM	–	–	–
CC(C)(C)N1C(=O)Cc2c1nc(N)c1c(N)nc(N3CCCCC3CO)c(C#N)c21 (stereo unspecified)	–	?	15µM	–	–	?
Cc1cc(C)c2c(=O)cc(C(=O)Nc3sc4c(c3C(=O)NCc3ccco3)CCCC4)oc2c1	–	?	·	·	·	–
CC(=O)Nc1cccc(OCc2cccc([N+](=O)[O-])c2)c1	–	13µM	–	–	–	?
COc1ccccc1-c1cc(-c2ccccc2)nc(SC(C(N)=O)c2ccccc2)c1C#N (stereo unspecified)	–	?	?	–	9.2µM	–
CCN(CC)CCNC(=O)c1ccc(NC(=O)Cc2ccc(OC)c(S(=O)(=O)N3CCOCC3)c2)cc1	–	–	–	–	–	–
N#CCSc1nc2c(c(=O)n1Cc1ccco1)C1(CCCC1)Cc1ccccc1-2	–	?	13µM	–	–	–
CC(=O)/C(C#N)=C1\NC(=O)C(Cc2ccccc2Cl)S1 (stereo unspecified)	–	?	?	–	–[9.22 µM]	3.3µM
O=C(c1cc(COc2ccc3ncccc3c2)on1)N1CCCC1	–	?	–	–	–	?
CCCc1cc(=O)[nH]c(SCC(=O)Nc2cc(S(=O)(=O)N3CCCCC3)ccc2Cl)n1	–	?	?	–	–	8.2µM
c1ccc(-c2ccc(OCCCNC3CCCC3)cc2)cc1	–	–	6.5µM	–	?	?
CC(=O)/C(C#N)=C1\NC(=O)C(Cc2ccc(F)cc2)S1 (stereo unspecified)	–	–	–	–	?	?
COc1cccc(-c2nc(C(N)=O)c3[nH]c(=O)n(-c4cccc(Cl)c4)c3n2)c1OC	–	–	–	–	–	–
SMILES	PINK1 modulator	KB-V1 MDR tox	MCF10A rerep	TSG101-PTAP inh	SW480 rerep	KB-3-1 cytotox
CO/N=C/C(=N\Nc1ccc(OC)cc1)C(=O)c1ccc(F)cc1	–	–	?	–	–	–
COc1ccc(N2CCN(C(=O)Nc3cn(CC(C)C)c(=O)c4ccccc34)CC2)cc1	–	–	·	·	·	–
CCN(c1ccccc1)S(=O)(=O)c1ccc(Cl)c(NC(=O)CNC(C)c2ccccc2)c1 (stereo unspecified)	–	16µM	–	–	–	?
COc1ccc(NC(=S)NN(C)C(=S)Nc2ccc(OC)cc2)cc1	–	?	?	–	3.7µM	?
NC(=S)n1[nH]c(-c2ccc([N+](=O)[O-])cc2)c(N=Nc2ccc(O)cc2)c1=O	–	–	–	–	–	–
CC(C)OC(=O)c1cc2c(ccn2C)n1CC(=O)N(Cc1ccccc1)c1ccccc1	–	15µM	18µM	–	?	?
Cc1cc(C(=O)Nc2nc3c(s2)CCCC3)no1	–	16µM	–	–	–	–
Cc1ccc(-c2csc3nc[nH]c(=O)c23)cc1	–	–	–	–	–	–
Cc1ccc(-c2csc(/C=C3\SC(C)C(=O)N3CC(=O)Nc3ccccc3F)n2)cc1 (stereo unspecified)	–	?	18µM	–	–	–
Cc1cc(C)n(CCc2nc(-c3cc4ccccc4o3)cs2)n1	–	16µM	–	–	–	–
COc1ccc(Cn2c(CO)cnc2SCc2cccc(C)c2)cc1	–	–	·	·	·	–
COC(=O)c1sc2ccccc2c1-n1cccc1C(=O)C(=O)Nc1ccc(F)cc1	–	–	–	–	–	–
COc1ccc(/C=C(/NC(=O)c2ccccc2)c2nc3ccccc3[nH]2)cc1OC	–	–	21µM	–	?	–
Cc1cc(C)nc(NS(=O)(=O)c2ccc(NC(=O)c3cc4c(=O)n5cccc(C)c5nc4n3C)cc2)n1	–	?	10µM	–	2.1µM	–
COc1cc(C(C[N+](=O)[O-])c2c(N)n(C)c(=O)n(C)c2=O)ccc1O (stereo unspecified)	–	?	18µM	–	?	?
CCC(=O)Oc1oc(-c2ccccc2)nc1C=Nc1ccccc1OC	–	–	18µM	–	?	–
Nc1nn2cc(-c3ccccc3)nc2c2ccccc12	–	16µM	–	–	–	–
CCCCCCCCN1[C@@H](CC(=O)OCC)c2cc(F)ccc2S1(=O)=O	–	14.6µM!	–	–	?	?
COc1cccc(CN2CCC3(CCC(CNC(=O)c4ccco4)O3)CC2)c1OC (stereo unspecified)	–	·	·	·	·	·
Oc1ccc(Br)c(CN2CCN(c3ncc(Cc4ccccc4)cn3)CC2)c1	·	18µM	·	·	·	21µM
COc1ccc(-c2cc(C(=O)Nc3cccnc3)c3ccccc3n2)cc1OC	–	9.2µM	?	–	–	?
